Reference: PubChem BioAssay (NCI)
About 83,000 compounds went through this panel and 20% of them were active in at least one assay; those are over-represented in the sample as a whole.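 Treatment: one concentration, 48 hours, 96-well format. Scoring: percent growth, with anything below 10 considered active.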 Unmarked numbers belong to inactive results. The source made the active and inactive calls.

What follows are molecules tested on MDA-MB-468 breast (assay: NCI-60 one-dose screen, 48 h (100 = growth as untreated, 0 = no growth, -100 = all killed)). Conditions: 10 µM unless noted.

| SMILES | growth |
| --- | --- |
| C[C@H](NC(=O)[C@@H](C)N)[C@H](Oc1ccc2c(cnn2-c2ccc(F)cc2)c1)c1ccc2c(c1)OCCO2 | 37.7% |
| CCCCCC(C)c1ccc(O)c(C)c1 (stereo not given) | 101% |
| Cc1cc2nc3c4cc(Cl)ccc4n(CCN(C)C)c3nc2cc1C | -42.1% (active) |
| CCCCCCCCCC(=O)Oc1ccc(/C(=C(/C)c2ccccc2)c2ccc(OCCN3CCCC3)cc2)cc1 | -29.4% (active) |
| Cc1cc(NCCCNc2ccnc3cc(Cl)ccc23)nc(N2CCN(C)CC2)n1 | 65.4% |
| C[Si](C)(C)Cc1ccccc1 | 104% |
| NCCCCCNc1noc(Cc2c[nH]c3cc(Br)ccc23)n1 | 4.11% (active) |
| Sc1ccc(Nc2c3ccccc3nc3ccccc23)cc1 | 44.1% |
| COC(=O)C(OC(C)=O)C(OC(C)=O)c1ccc(OC)c(OC)c1 (stereo not given) | 108% |
| N#Cc1c(-c2ccccc2)nc2c(c(-c3ccccc3)nn2-c2ccccc2)c1-c1ccc(N2CCOCC2)cc1 | 80.9% |
| CCOC(=O)c1cccc(NC2=C(Cl)C(=O)C(C)=C(C)C2=O)c1 | -20.6% (active) |
| O=[N+]([O-])c1cc(S(=O)(=O)c2ccc(F)c([N+](=O)[O-])c2)ccc1F | 88.4% |
| Fc1cccc(Cl)c1/C=N/Nc1nc(N/N=C/c2c(F)cccc2Cl)nc(N2CCCCC2)n1 | -14.2% (active) |
| CC(C)CC(NC(=O)CN(Cc1ccccc1)S(C)(=O)=O)C(=O)O (stereo not given) | 99.6% |
| C#Cc1nc(C2=C(C)C(OC(=O)CCC(=O)O)CC2)cs1 (stereo not given) | 99.6% |
